The text below walks through data of PubChem BioAssay AID488905 (Broad Institute, 2010).

Structures are written as SMILES. Potency and affinity values are given separately. Records with an inconclusive call do not appear. Activity calls are given as the source filed them.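 The calls were made as follows: active = growth inhibition lowering dye signal, with fitted half-maximal dose at most ten times the top valid dose; inconclusive = flat curve inhibiting 30 to 70 percent, or unreliable fit; inactive = the rest, including effects in the opposite direction.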

The nature of this test: growth inhibition of azole-resistant C. albicans, dose response, CaCi-8 strain, Alamar Blue, dry powder, set 3 (AID 488905). Conditions: C. albicans CaCi-8 + fluconazole, 48 h; series mostly up to 26 µM; activity change, negative = inhibition: at the top concentration.
For `O=C(c1ccccc1)N1CCN(c2ccccn2)CC1`, the “activity change, negative = inhibition” value was -14.1% (inactive). In the case of `Cn1ccnc1N1CCN(C(=O)c2ccc(Cl)cc2)CC1`, the “activity change, negative = inhibition” value is 0.78% (inactive). Take `O=C(c1ccc(Cl)cc1)N1CCN(c2cccc(C(F)(F)F)n2)CC1`: the “activity change, negative = inhibition” value is -7.96% (inactive). Turning to `COc1cccnc1N1CCN(C(=O)c2ccc(Cl)cc2)CC1`, the “activity change, negative = inhibition” value was -27.1% (inactive). As to `O=C(c1ccc(Cl)cc1)N1CCN(c2cnccn2)CC1`, the “activity change, negative = inhibition” value was -3.7% (inactive).

As to `COCCC(=O)N1CCN(c2ccccn2)CC1`, the “activity change, negative = inhibition” value is -18.7% (inactive).

Take `Cc1cccc(N2CCN(C(=O)c3ccc(Cl)cc3)CC2)n1`: the “activity change, negative = inhibition” value was -21.9% (inactive).
